Results taken from ChEMBL document CHEMBL3988442, “University of Dundee, Small-Polar-MMV Screening Library” (2021).
Hit rate of the full screen: of about 48,000 compounds, about 13,000 (27%) showed an effect of 50% or more. Some of the results follow.

system: Wolbachia pipientis; test: Anti-Wolbachia Cell-Based Screen; type: functional; set-up: scale not given: in the data most compounds retested in dose-response had high values; conditions: 5 µM

Structure (SMILES) | Percent Effect
O=C(CCn1cccn1)NS(=O)(=O)N1CCCc2ccccc21 | -12.53%
Cn1c(-c2cccs2)nn(CCNS(=O)(=O)c2ccccc2Cl)c1=O | 11.66%
Cl.Cl.O=C(NCc1cncc2c1CCN(CC1CCOC1)C2)c1ccco1 (centres undefined) | 105%
Cc1nc(C)n(CC2CCCN2Cc2cn3ccsc3n2)n1 (centres undefined) | 1.786%
Cc1ccc(CN2CCOC3(COCCN(C(C)C)C3)C2)o1.O=C(O)C(F)(F)F.O=C(O)C(F)(F)F (centres undefined) | -26.11%
CCOCc1nc2c(c(NC(CC)c3ccncc3)n1)CCNCC2 (centres undefined) | -23.76%
Cc1ccccc1C1(CNC(=O)c2cccc(S(C)(=O)=O)c2)CC1 | 2.045%
CCOCC1CN(Cc2ccoc2)Cc2nn(CC3CC3)cc21.O=C(O)C(F)(F)F (centres undefined) | -8.348%
O=C(O)CC(O)(CC(=O)O)C(=O)O.c1ccc([C@@H]2CN(Cc3ccncc3)C[C@H]2c2cc[nH]n2)cc1 | 114%
O=C(NCCCO)Nc1cccc(C[S+]([O-])Cc2ccccc2)c1 (centres undefined) | -4.621%
COc1ccccc1C(C#N)NC(=O)c1cccc2c1oc(=O)n2C (centres undefined) | -5.303%
CCN1CCN(S(=O)(=O)c2ncn(C)c2Cl)CC1 | 25.01%
O=C(CN1CCOC(c2ccccc2C(F)(F)F)C1)NC1CC1 (centres undefined) | 8.433%
Cc1ccc(C)c(CS(=O)(=O)Cc2ccn(C)c(=O)c2)c1 | 17.59%
O=S1(=O)CCC(S(=O)(=O)c2cccc(S(=O)(=O)N3CCCCCC3)c2)C1 (centres undefined) | 99.56%
NC(=O)C1(c2cnccn2)CCCN1Cc1cccc(Cl)c1 (centres undefined) | 110.7%
O=S(=O)(NCC1(O)CCCC1)c1ccccc1Br | 2.398%
Cc1ccc(-n2ncc(C(=O)N3CCCC3c3cnn(C)c3)c2C)cc1 (centres undefined) | 102.1%
CC(=O)N1CCCC1c1cccc(C)c1C (centres undefined) | 2.963%
CNC(=O)c1cc2c(s1)CCN(C(=O)CCC1CCCN(C)C1)C2 (centres undefined) | -26.69%
CCC1CN(CCCO)c2ccccc2O1 (centres undefined) | 49.62%
NC(=O)C1(c2cnccn2)CCCN1Cc1ccncc1 (centres undefined) | 100.7%

Structure (SMILES) | Percent Effect
O=C(O)C(F)(F)F.O=C(c1ccco1)N1CCOCC2(C1)CN(c1cccnc1)C(=O)CO2 (centres undefined) | 102.4%
CC(C)NC(=O)C1CN(Cc2cccs2)Cc2ccnn2C1 (centres undefined) | -1.449%
CC(C)N1CCC(Cc2cc(-c3cccc(C(=O)O)c3)ncn2)C1 (centres undefined) | -6.349%
CCSCCC(=O)NCc1cnn(-c2ccc(F)cc2F)c1 | 1.546%
O=C(c1ccc2[nH]ccc2c1)N1CCCCC1c1nc[nH]n1 (centres undefined) | 5.747%
COC(=O)N1CC[C@@]2(C1)[C@H](OC)CN(c1ccccc1)S2(=O)=O | 101.1%
Cn1c(N)nnc1SCc1c(F)cccc1Br | -12.74%
CC(C)NS(=O)(=O)c1cc(C(=O)O)cc(-c2ccc3c(c2)OCO3)c1 | 10.97%
CCn1c(C2CCN(C(=O)COCC(F)(F)C(F)F)CC2)n[nH]c1=O | 14.31%
CC(C)CCN1CN=C(NS(=O)(=O)c2ccc(F)cc2)NC1 | 13.74%
FC(F)(F)Sc1ccc(NCc2nnc(C3CC3)o2)cc1 | 4.65%
COC(=O)CNC(=O)c1nc(-c2ccccc2OC)c2cnccn12 | 100.8%
CCn1nc(CC(C)C)cc1C(=O)N1CC[C@@H](O)C1 | -2.224%
Cc1ccc(CN2CCOCS2(=O)=O)cc1F | 130.8%
N#Cc1ccc(OCCN2CCc3c(ncn3C3CC3)C2)cc1 | 2.68%
COc1cccc(OCCNS(=O)(=O)Cc2ccccc2)c1 | 102.8%
Cc1nn(C)c2nc(N(Cc3ccccc3)CC3CCCO3)sc12 (centres undefined) | 6.104%
CCCn1c(C)c(CC(=O)NC)c2c1CC(C)(C)CC2=O | -16.12%
Cc1ccccc1CN1CC[C@@]2(O)CCN(C(=O)C3CCC3)C[C@H]2C1 | -8.444%
CSCc1noc(CN2CC3(CCCC3)CC2=O)n1 | -12.65%
CSCCC(=O)N(C/C=C/c1ccccc1)CCO | -21.61%
CCOc1cccc2c1OCC(C(=O)NS(=O)(=O)c1ccc(Cl)cc1)=C2 | -2.637%

Structure (SMILES) | Percent Effect
Cc1noc(C)c1-c1cncc(C2CCCN2Cc2ccncc2)n1 (centres undefined) | -4.931%
CCN(Cc1ccc2c(c1)OCO2)C(=O)NC(C)Cn1cccn1 (centres undefined) | 4.631%
Cc1cc(NC(=O)NC(C)CN2CCN(c3ccccc3)CC2)on1 (centres undefined) | -17.45%
Cc1c(NC(C)C(C)C)cccc1C(=O)NCc1cnn(C)c1 (centres undefined) | 6.886%
COc1cc2c(cc1CN1C[C@@H](CN3CCOCC3)[C@@H](CO)C1)CCC2 | 3.11%
Cc1nc(N2CCOCC2)nc2c1CCN(Cc1cccnc1)CC2.O=C(O)C(F)(F)F | -14.62%
O=C(CNc1cccc2c1CCCC2)Nc1ccccc1Br | 7.656%
O=C(c1cccnc1N1CCCC1)N1CCOC(c2ccccc2)C1 (centres undefined) | 5.885%
Cn1c(CCNC(=O)Nc2cn[nH]c2)nc2ccc(F)cc21 | -27.77%
CSc1ncc(C(=O)NCc2cc3n(n2)CCCN(CC(C)C)C3)cn1 | 10.82%
Oc1cc(CC2COCCN(CC3(O)CCOCC3)C2)ncn1 (centres undefined) | 130%
Cc1cc(CNC(=O)c2cnoc2C)c(C)o1 | 146.4%
CN(CCc1ccccn1)C1CCCN(Cc2noc(C3CC3)n2)C1 (centres undefined) | 103.4%
CC(C)C(C(=O)O)c1cccc(Cl)c1 (centres undefined) | -23.59%
CN(Cc1ccco1)Cc1ccccc1CNC(=O)c1csnn1 | -8.686%
O=C(O)C(F)(F)F.O=C([C@@H]1COC[C@H]2CN(C3CCOCC3)C[C@H]21)N1CCOCC1 | 8.462%
Cn1ncc(C(=O)O)c1C(=O)Nc1nc2ccccc2s1 | 107.6%
Cc1nc(C)c(CC(=O)N2C[C@@H](C(=O)O)[C@H](c3ccncc3)C2)s1 | -15.05%
CCS(=O)(=O)N1CCOC2(CCCN(c3ncc(F)cn3)C2)C1 (centres undefined) | -5.745%
COc1ccc2[nH]cc(CCNC(=O)C3CCCN(C(C)=O)C3)c2c1 (centres undefined) | 94.67%
